# Laboratory results taken from PubChem BioAssay AID1259415 (National Center for Advancing Translational Sciences (NCATS), 2018).
# Out of some 410,000 compounds screened, about 18,000 (4.4%) were called active. Not shown: some 7% with an inconclusive outcome. Cut-off read from the data, not from the text of the source: active = activity change below about -60%; inconclusive = no clear call, values can overlap the other calls; inactive = above about -39%. The full list was thinned out, with actives kept by preference.
# Assay: qHTS Assay for inhibitors of the human cytomegalovirus (HCMV)
# Settings: HFF cells, HCMV-luciferase reporter, 72 h; at 57.5 µM; active compounds read low
# Excerpt: NCGC Assay Overview: Infection with human cytomegalovirus (HCMV) continues to pose significant threats for pregnant women and immunocompromised hosts. HCMV causes serious morbidity and mortality in transplant recipients, and congenital HCMV is the leading infectious cause of mental retardation and deafness in children. In the 1990s, the annual costs associated with the disease burden of congenital CMV were estimated at around $2 billion. A HCMV vaccine is not available yet and HCMV therapies result in intolerable side effects and emergence of drug resistant viruses. […] Towards this goal we have developed and characterized a luciferase HCMV reporter that was initially used in 96 well plates and then optimized to 1536-well plates for utilization in screening of the MLSMR collection, the NGCG diversity collection and the NCGC Pharmaceutical Collection of approved and investigational drugs.
# NCGC Assay Protocol Summary:
# This is a cell-based assay for HCMV inhibition in HFFs cells. The screening used 2 compound doses and the HCMV-luciferase at MOI of 1 PFU/cell. Cells were treated and infected with HCMV. At 72 h post infection cell lysates were collected and luciferase activity was determined using the Glomax-Multi + Detection System (Promega, Madison, WI). Data were normalized to the controls for basal activity (buffer only) and known HCMV inhibitors Salinmoycin.
# 1536-well assay protocol for the assay:
# (1) Add 3 ul CMV/HFF cell culture. 1000 cells/well in DMEM nirmal media.
# (2) Incubate 16 hr at 37C.
# (3) Add 23 nl control compound, 10uM of Salinomycin.
# (4) Add 23 nl compounds in DMSO solution.
# (5) Add 3 ul CMV suspension. Final 1 puf/ul, Virus stock 2000pfu/ul
# (6) Incubate 72 hrs at 37C.
# (7) Add 4 ul OneGlo Luc Reagent.
# (8) Incubate 5 min at room temperature.
# % is set by controls: 0 for no effect and ±100 for the full control effect.
row,SMILES,"activity change, negative = inhibition"
1,COc1ccc(-c2nc3sc(CCNS(=O)(=O)c4ccc(F)c(C)c4)c(C)n3n2)cc1,-32.9% (inactive)
2,CCOC(=O)c1cccn1C1C(=O)N(Cc2ccc(OC)cc2)c2c(F)cccc21 (centres undefined),-32% (inactive)
3,Cc1ccc(C(=O)CSc2nc(-c3ccccc3)nc3c2CCCC3)c(C)c1,2.92% (inactive)
4,N#Cc1cc([N+](=O)[O-])ccc1NCC1CCCO1 (centres undefined),11.1% (inactive)
5,COc1ccccc1N1CCC(N2CCN(CC(C)(C)C)C(CCO)C2)CC1 (centres undefined),33.4% (inactive)
6,CC1CC(C)CN(C(=O)CSc2ccsc2[N+](=O)[O-])C1 (centres undefined),-70.8% (active)
7,C/C(CCc1ccccc1)=N\NC(=O)c1ccc(CN2CCOCC2)cc1,-12.4% (inactive)
8,CC1CN(C(=O)c2ccc3c(c2)OCO3)OC(c2ccccc2)O1 (centres undefined),26.2% (inactive)
9,CCCNC(=O)C1(C)CCCN(Cc2c(C)nn(-c3ccccc3)c2C)C1 (centres undefined),-77% (active)
10,CN(C)C(CNC(=O)c1cc(Br)c(Br)s1)c1ccco1 (centres undefined),-67.9% (active)
11,[O-][N+]12CCCCC1CCCC2CO (centres undefined),-29% (inactive)
12,Cc1ccc(C(=O)NNC(=O)c2ccncc2)cc1S(=O)(=O)N1CCCCC1,-15.8% (inactive)
13,CCOc1ccc(CNC(=O)c2ccc3c(c2)nnn3C2CCCC2)cc1,27.9% (inactive)
14,O=C(C1CCCN(S(=O)(=O)c2cccc3nonc23)C1)N1CCN(c2ccccc2F)CC1 (centres undefined),6.66% (inactive)
15,COc1ccc(NC(=O)Cn2c(=O)cc(C)c3c(C)nn(-c4cccc(Cl)c4C)c32)cc1OC,-103% (active)
16,O=C(Nc1ccc(Br)cc1)c1ccc(Br)c(S(=O)(=O)NCc2ccccc2)c1,-106% (active)
17,NS(=O)(=O)c1ccc(NC(=O)C(=O)Nc2ccc3nc4n(c(=O)c3c2)CCCCC4)cc1,13.4% (inactive)
18,CC(C)NC(=O)N1CCN(c2ccncc2S(=O)(=O)N2CCCCC2)CC1,9.43% (inactive)
19,O=C(COc1ccc2ccc(=O)oc2c1)NCC(O)c1ccccc1 (centres undefined),-6.86% (inactive)
20,COC(=O)[C@@]1(Cc2ccc(F)cc2)[C@H]2c3cc(C(=O)N4CCCC4)n(C[C@H](O)CO)c3C[C@H]2CN1C(=O)c1ccccc1,5.98% (inactive)
21,COc1cc(OC)cc(-c2c(C#Cc3ccsc3)c3cc(-c4ccc(SC)cc4)ccc3n2C)c1,-6.32% (inactive)
22,CCOC(=O)Cn1c(=O)n(-c2ccccc2OC)c2nc(-c3cccc(F)c3)nc(C(N)=O)c21,1.14% (inactive)
23,COc1ccc(C)cc1NC(=O)c1[nH]c(C)c(C(C)=O)c1C,106% (inactive)
24,CC(C)(C)OC(=O)N1CCC(c2c(C(=O)N3CCc4ccccc4C3)cnn2-c2ccc(F)cc2)CC1,6.95% (inactive)
25,COc1ccc(Cc2n[nH]c(=S)n2NC(=O)Nc2ccc(C)cc2)cc1,4.71% (inactive)
26,CCn1cc2nc(SCc3cccc(F)c3)n(CCc3ccccc3)c(=O)c2n1,-35.3% (inactive)
27,CCN(Cc1ccccc1)Cc1c(O)ccc2c(=O)c(-c3ccc(Cl)cc3Cl)coc12,1.81% (inactive)

row,SMILES,"activity change, negative = inhibition"
1,CCCCn1cc(S(=O)(=O)c2ccc(OCC)cc2)c(=O)c2cc(OC)c(OC)cc21,44.7% (inactive)
2,COc1ccc(C(=O)c2c3ccc([N+](=O)[O-])cc3[n+]([O-])n2CCCN)cc1,-65.8% (active)
3,COc1ccc(CCNC(=O)c2c3c(nc4ccccc24)C(=O)N(C2CCCCC2)C3)cc1OC,-6.18% (inactive)
4,Cn1nnnc1SCCCNCc1ccc(Cl)cc1,5.82% (inactive)
5,CC(C)c1ccc(CN2C(=O)C(n3ccc4ccccc43)c3cccc(F)c32)cc1 (centres undefined),-19.8% (inactive)
6,C=C1CCN([C@H](C(=O)NCc2cc(OC)c(OC)c(OC)c2)C(C)C)S(=O)(=O)c2ccccc21,9.82% (inactive)
7,CN(NC(=O)c1ccccc1F)c1nc(C(F)(F)F)nc2ccccc12,-62.6% (active)
8,COc1cc(OC)c(NC(=O)Cc2ccc(-n3c(C)nc4cccnc43)cc2)cc1Cl,0% (inactive)
9,CCOc1ccc(NC(=O)CN(Cc2ccccc2)S(=O)(=O)c2ccc(Cl)cc2)cc1,2.3% (inactive)
10,Cn1c(N)c(C(=O)COC(=O)COc2ccc(Cl)cc2)c(=O)n(C)c1=O,-16.9% (inactive)
11,C=CCSC1=C(C#N)C(c2cc(Br)c(O)c(OC)c2)CC(=O)N1 (centres undefined),-10.5% (inactive)
12,Cc1ccc(N2CC(NC(=O)Cc3cccs3)CC2=O)cc1 (centres undefined),76% (inactive)
13,CC[n+]1c(C)n(-c2ccccc2)c2ccc(NC(C)=O)cc21,-79.8% (active)
14,CN(C)CCOC(=O)C(c1ccccc1)C1(O)CCCC1 (centres undefined),31.9% (inactive)
15,COc1ccc(N2C(=O)CS(=O)(=O)C23C(=O)N(Cc2ccc(C)cc2)c2ccccc23)cc1Cl (centres undefined),-12.4% (inactive)
16,CC1=Nc2cc(C(=O)NCc3ccc(C)cc3)ccc2Sc2ccc(Cl)cc21,-34.6% (inactive)
17,Cc1cc(NC(=O)/C=C/C(=O)N(c2ccccc2C)C(C(=O)NC2CCCC2)c2ccc(F)cc2)no1 (centres undefined),-73.5% (active)
18,CCn1c(CN2C(=O)CSc3ccccc32)n[nH]c1=S,-8.44% (inactive)
19,CCCNC(=O)c1onc(CSc2ccc(F)cc2)c1C(=O)NC(C)C,-14.5% (inactive)
20,Cc1ccc(C(=O)NNC(=O)OC(C)(C)C)c(Cl)c1,-10.9% (inactive)
21,Cc1ccc(-c2nc3ccccn3c2Nc2c(C)cccc2C)o1,-20.4% (inactive)
22,CCOc1ccc(N2C(=O)Nc3ccccc3C2(O)C(=O)NCc2ccco2)cc1 (centres undefined),14.9% (inactive)
23,COC(=O)CNC(c1ccccc1Cl)c1cc(Br)ccc1NC(=O)CCN1CCOCC1 (centres undefined),-21.3% (inactive)
24,CC1CN(CCOc2ccccc2[N+](=O)[O-])CC(C)O1 (centres undefined),-21.7% (inactive)
25,Cc1[nH]c2ccccc2c1C(=O)C(=O)NCc1nnnn1-c1cccc(F)c1,-19% (inactive)
26,CN(c1ccccc1)c1nc(N)c([N+](=O)[O-])c(NCc2ccco2)n1,-22.9% (inactive)
27,O=C1NC(=O)N(CCc2ccc(F)cc2)C(=O)/C1=C/C=C/c1ccccc1,-71.6% (active)
